Data from PubChem BioAssay (Tox21).
Values joined by “and” are separate entries in the source; they are usually repeats but may differ in a detail not shown here. Equal entries are not always repeated. Inconclusive results are not listed. A structure can be active in one record and inactive in another. Active and inactive are the calls of the source. Unless noted, calls follow the shape of the dose curve; as a rule, active = well fitted curve in the direction sought with a large enough effect in the repeat runs; inconclusive = weak or mixed curves; inactive = no such curve, though single readings can be large; an effect the other way counts as inactive or inconclusive.

Tests used:
[1] = qHTS assay to identify small molecule agonists of the estrogen receptor alpha (ER-alpha) signaling pathway in the presence of an antagonist - cell viability counter screen (AID 1259386); conditions: VM7Luc4E2 viability, CellTiter-Fluor fluorescence, 22 h; series mostly up to 92.4 µM;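 also: cells exposed to compounds for 22 h at 37 °C before the viability read; nearly all actives have a fitted effect of over 30% in size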; also: potency is read from the fitted curve at half-maximal effect
Summary of the method: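 VM7Luc4E2 cells (endogenous full-length ER-alpha, 4×ERE-luciferase) were held 5 days in phenol red-free medium with 10% charcoal-stripped FBS, plated, then given 10.0nM ICI-182,780 and compounds at 15 concentrations for 22hr at 37C; viability read by CellTiter-Fluor fluorescence.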

[2] = qHTS assay to identify small molecule antagonists of the progesterone receptor (PR) signaling pathway - cell viability counter screen (AID 1346798); conditions: PR-UAS-bla HEK293T viability, CellTiter-Glo luminescence, 16 h; series mostly up to 92.4 µM; also: nearly all actives have a fitted effect of over 50% in size; also: potency is read from the fitted curve at half-maximal effect
Summary of the method: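 HEK293T PR-UAS-bla, 2% charcoal-stripped FBS; 4 hr pre-plate; cpd + R5020, 16 h 37C; LiveBLAzer read first; then CellTiter-Glo 30 min RT, luminescence.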

[3] = qHTS assay to identify small molecule agonists of the progesterone receptor (PR) signaling pathway - cell viability counter screen (AID 1346799; calls by dose curve; also: nearly all actives have a fitted effect of over 45% in size; also: potency is read from the fitted curve at half-maximal effect); conditions: PR-UAS-bla HEK293T viability, CellTiter-Glo luminescence, 16 h; series mostly up to 92.4 µM
Summary of the method: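 Luminescence from CellTiter-Glo, added after the beta-lactamase FRET read in the same wells, gave cytotoxicity in PR-UAS-bla HEK293T cells treated with compounds for 16 hr at 37C.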

[4] = qHTS assay to identify small molecule antagonists of the TGF-beta/Smad signaling pathway - cell viability counter screen (AID 1346824); conditions: SBE-bla HEK293T viability, CellTiter-Glo luminescence; series mostly up to 76.8 µM; also: nearly all actives have a fitted effect of over 50% in size; also: potency is read from the fitted curve at half-maximal effect
Summary of the method: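 SBE-bla HEK 293T cells were plated overnight at 37 C, then given compounds in DMSO plus TGF-beta1 (added as 0.25 ng/mL solution) for 5 hr. After the bla read, CellTiter-Glo was added to the same wells and luminescence read after 30 min at room temperature.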

[5] = qHTS assay to identify small molecule agonists of the TGF-beta/Smad signaling pathway (AID 1346859; active = well fitted activation curve with a large enough effect in the signal ratio in the repeat runs, not every such curve was filed as active; the % refers to the signal ratio); conditions: SBE-bla HEK293T, TGF-beta/Smad beta-lactamase reporter, 5 h; series mostly up to 76.8 µM
Summary of the method: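 SBE-bla HEK 293T, 4,000 cells/well, plated o/n; cpd in DMSO, 5 hr, 37 C/5% CO2; B/G FRET substrate 2 hr RT; ex 405, em 460/530 nm.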

[6] = target: Thyrotropin-releasing hormone receptor (Homo sapiens) (UniProt P34981); assay: qHTS assay to identify small molecule agonists of the thyrotropin-releasing hormone receptor (TRHR) signaling pathway (AID 1346891; calls by dose curve); conditions: TRHR-HEK293 calcium fluorescence, agonist mode; series mostly up to 57.6 µM
Sequence of Thyrotropin-releasing hormone receptor (Homo sapiens) (P34981 whole entry, looked up): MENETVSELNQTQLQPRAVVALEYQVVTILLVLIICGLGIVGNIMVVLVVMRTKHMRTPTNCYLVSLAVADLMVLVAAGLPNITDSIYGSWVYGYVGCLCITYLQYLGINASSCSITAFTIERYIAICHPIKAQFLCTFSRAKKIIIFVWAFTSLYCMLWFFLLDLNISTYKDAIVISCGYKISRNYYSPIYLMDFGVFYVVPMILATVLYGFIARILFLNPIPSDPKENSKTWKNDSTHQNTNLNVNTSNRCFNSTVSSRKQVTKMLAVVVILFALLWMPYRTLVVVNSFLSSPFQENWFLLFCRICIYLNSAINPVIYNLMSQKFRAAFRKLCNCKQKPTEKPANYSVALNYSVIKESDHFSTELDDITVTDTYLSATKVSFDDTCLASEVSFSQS
Summary of the method: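 Intracellular calcium rise, read as fluorescence every second for 3 min, served as the agonist signal in dye-loaded HEK293 cells expressing TRHR; each compound ran at 15 concentrations in triplicate.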

[7] = Human pregnane X receptor (PXR) small molecule agonists, qHTS cell viability counter screen (AID 1346977); conditions: PXR-Luc HepG2 viability, CellTiter-Fluor, 24 h; series mostly up to 92.4 µM; also: nearly all actives have a fitted effect of over 50% in size; also: potency is read from the fitted curve at half-maximal effect
Summary of the method: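 PXR-Luc HepG2, 2,000 cells/well, 5% charcoal-stripped FBS; 5hr settle; cpd 24hr, 37C/5% CO2; CellTiter-Fluor at 23hr, read 1hr later (fluorescence).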

[8] = Caspase-3/7 induction in HepG2 cells by small molecules, qHTS assay (AID 1346978); conditions: HepG2 caspase-3/7 activation, Caspase-Glo luminescence, 17 h; series mostly up to 92.4 µM; also: nearly all actives have a fitted effect of over 15% in size; also: potency is read from the fitted curve at half-maximal effect
Summary of the method: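 Wild-type HepG2 cells (2,000/well) were settled 5 h at 37 C, 5% CO2, then exposed to compounds in DMSO for 17 h. Caspase-3/7 activity was read by luminescence 30 min after adding Caspase-Glo 3/7 reagent at room temperature.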

[9] = Caspase-3/7 induction in CHO-K1 cells by small molecules, qHTS cell viability counter screen (AID 1346979); conditions: CellTiter-Fluor fluorescence, 17 h; series mostly up to 92.4 µM; also: nearly all actives have a fitted effect of over 35% in size; also: potency is read from the fitted curve at half-maximal effect
Summary of the method: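 Cells (CHO-K1, wild type) are plated at 1,500 per well and incubated 5hr. Test compounds in DMSO are then pinned in, followed by 16hr at 37C and 5% CO2. Viability is read by CellTiter-Fluor fluorescence after 1hr.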

[10] = Caspase-3/7 induction in CHO-K1 cells by small molecules, qHTS assay (AID 1346980); conditions: CHO-K1 caspase-3/7 induction, Caspase-Glo luminescence, 17 h; series mostly up to 92.4 µM; also: nearly all actives have a fitted effect of over 15% in size; also: potency is read from the fitted curve at half-maximal effect
Summary of the method: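 Wild-type cells were seeded at 1,500 per well and settled 5 hr at 37 C, 5% CO2, then exposed to DMSO-dissolved compounds for 17 hr. Caspase-Glo 3/7 reagent was added, and luminescence was read after 30min at room temperature.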

[11] = Caspase-3/7 induction in HepG2 cells by small molecules, qHTS cell viability counter screen (AID 1346981); conditions: CellTiter-Fluor fluorescence, 17 h; series mostly up to 92.4 µM; also: nearly all actives have a fitted effect of over 30% in size; also: potency is read from the fitted curve at half-maximal effect
Summary of the method: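 Wild-type HepG2 cells (2,000/well) were allowed to settle for 5 hr at 37 C, 5% CO2, then dosed with compounds in DMSO by pin transfer. After 16 hr at 37 C, CellTiter-Fluor was added and fluorescence read 1 hr later.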

[12] = target: Nuclear receptor subfamily 1 group I member 2 (Homo sapiens) (UniProt O75469); assay: Human pregnane X receptor (PXR) small molecule agonists, qHTS assay (AID 1346982); conditions: PXR-Luc HepG2, CYP3A4 luciferase reporter, 24 h; series mostly up to 92.4 µM; also: nearly all actives have a fitted effect of over 35% in size; also: potency is read from the fitted curve at half-maximal effect
Sequence of Nuclear receptor subfamily 1 group I member 2 (Homo sapiens) (O75469 whole entry, looked up): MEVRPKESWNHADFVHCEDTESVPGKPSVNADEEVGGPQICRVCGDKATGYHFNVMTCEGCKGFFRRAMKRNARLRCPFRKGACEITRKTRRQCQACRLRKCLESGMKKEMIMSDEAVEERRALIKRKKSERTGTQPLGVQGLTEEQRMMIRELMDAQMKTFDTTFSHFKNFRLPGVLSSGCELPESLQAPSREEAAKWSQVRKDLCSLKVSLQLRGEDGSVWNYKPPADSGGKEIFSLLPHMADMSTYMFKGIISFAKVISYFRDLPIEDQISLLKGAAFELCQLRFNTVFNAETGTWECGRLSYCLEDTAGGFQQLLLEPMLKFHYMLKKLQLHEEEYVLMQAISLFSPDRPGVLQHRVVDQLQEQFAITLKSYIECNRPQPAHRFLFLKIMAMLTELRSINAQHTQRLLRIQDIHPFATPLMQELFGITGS
Summary of the method: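 PXR-Luc HepG2 cells (CYP3A4 promoter-driven luciferase) were seeded in medium with 5% charcoal-stripped FBS, left 5 hr at 37 C, then exposed to compounds in DMSO for 24 hr. Luminescence was read after ONE-Glo addition.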

[13] = target: Acetylcholinesterase (Homo sapiens) (UniProt P22303); assay: Acetylcholinesterase (AChE) small molecule antagonists: colormetric cell-based qHTS assay (AID 1347395; calls by dose curve; also: nearly all actives have a fitted effect of over 30% in size); conditions: SH-SY5Y cells AChE activity, colorimetric (Ellman); series mostly up to 115 µM
Sequence of Acetylcholinesterase (Homo sapiens) (P22303 whole entry, looked up): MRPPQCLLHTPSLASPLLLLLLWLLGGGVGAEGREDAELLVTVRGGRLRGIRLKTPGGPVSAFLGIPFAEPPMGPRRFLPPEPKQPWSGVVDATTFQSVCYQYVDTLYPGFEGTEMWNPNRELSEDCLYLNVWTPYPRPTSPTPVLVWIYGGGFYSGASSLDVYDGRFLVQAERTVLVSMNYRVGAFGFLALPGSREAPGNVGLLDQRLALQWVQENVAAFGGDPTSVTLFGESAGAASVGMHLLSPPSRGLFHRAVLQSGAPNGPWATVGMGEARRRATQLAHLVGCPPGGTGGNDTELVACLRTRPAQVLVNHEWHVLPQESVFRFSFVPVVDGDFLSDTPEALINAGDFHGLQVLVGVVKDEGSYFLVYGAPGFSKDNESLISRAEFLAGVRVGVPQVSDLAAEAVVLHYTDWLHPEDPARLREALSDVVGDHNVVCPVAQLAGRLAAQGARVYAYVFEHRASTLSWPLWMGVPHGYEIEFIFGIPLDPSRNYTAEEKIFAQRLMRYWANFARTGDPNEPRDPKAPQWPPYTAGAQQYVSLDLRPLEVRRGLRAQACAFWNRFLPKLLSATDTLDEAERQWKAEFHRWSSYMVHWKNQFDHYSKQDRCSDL
Summary of the method: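 Colorimetric read-out: DTNB detects thiocholine released when cellular AChE in SH-SY5Y cells hydrolyses acetylthiocholine. Cells attached overnight, received compound for 30 min at 37 C, then substrate mix for 90 min at 37 C.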

[14] = target: Progesterone receptor (Homo sapiens) (UniProt P06401); assay: qHTS assay to identify small molecule agonists of the progesterone receptor (PR) signaling pathway (AID 1346784; calls by dose curve; also: nearly all actives have a fitted effect of over 30% in size; also: potency is read from the fitted curve at half-maximal effect); conditions: PR-UAS-bla HEK293T, beta-lactamase FRET ratio, 16 h; series mostly up to 92.4 µM
Sequence of Progesterone receptor (Homo sapiens) (P06401 whole entry, looked up): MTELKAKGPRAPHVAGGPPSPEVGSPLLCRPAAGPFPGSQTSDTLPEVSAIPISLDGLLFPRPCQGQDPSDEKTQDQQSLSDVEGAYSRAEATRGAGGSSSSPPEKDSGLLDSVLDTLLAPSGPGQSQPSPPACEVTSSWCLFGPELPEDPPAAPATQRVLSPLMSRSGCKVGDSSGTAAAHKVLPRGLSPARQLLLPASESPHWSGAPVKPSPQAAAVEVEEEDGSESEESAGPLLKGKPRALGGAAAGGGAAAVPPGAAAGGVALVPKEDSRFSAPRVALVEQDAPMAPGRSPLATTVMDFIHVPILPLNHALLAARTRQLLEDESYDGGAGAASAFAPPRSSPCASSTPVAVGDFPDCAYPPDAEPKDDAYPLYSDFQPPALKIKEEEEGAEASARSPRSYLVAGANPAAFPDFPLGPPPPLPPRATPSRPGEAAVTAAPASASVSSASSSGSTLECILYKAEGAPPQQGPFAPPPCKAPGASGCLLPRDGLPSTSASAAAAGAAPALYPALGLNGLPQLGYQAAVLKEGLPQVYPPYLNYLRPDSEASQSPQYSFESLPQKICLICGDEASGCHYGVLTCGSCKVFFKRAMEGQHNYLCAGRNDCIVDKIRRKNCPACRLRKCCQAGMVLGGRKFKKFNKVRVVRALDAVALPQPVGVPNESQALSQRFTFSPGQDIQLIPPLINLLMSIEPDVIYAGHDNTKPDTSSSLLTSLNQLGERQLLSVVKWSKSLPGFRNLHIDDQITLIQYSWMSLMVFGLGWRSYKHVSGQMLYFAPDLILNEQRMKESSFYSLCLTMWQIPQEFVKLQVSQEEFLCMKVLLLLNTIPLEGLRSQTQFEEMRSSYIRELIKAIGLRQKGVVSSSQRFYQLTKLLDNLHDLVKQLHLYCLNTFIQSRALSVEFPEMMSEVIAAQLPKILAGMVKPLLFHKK
Summary of the method: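 Beta-lactamase reporter read-out: after 16 hr compound treatment at 37C and a further 2 hr at room temperature with LiveBLAzer B/G FRET substrate, fluorescence was measured in PR-UAS-bla HEK 293T cells grown in 2% charcoal-stripped serum.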

[15] = target: Thyrotropin-releasing hormone receptor (Homo sapiens) (UniProt P34981); assay: qHTS assay to identify small molecule antagonists of the thyrotropin-releasing hormone receptor (TRHR) signaling pathway (AID 1346877; active = well fitted inhibition curve with a large enough effect in the repeat runs, not every such curve was filed as active); conditions: TRHR-HEK293, TRH-induced calcium fluorescence, antagonist mode; series mostly up to 51.3 µM
Summary of the method: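 TRHR-expressing HEK293 cells were seeded, cultured 18 h at 37 °C, then loaded with calcium dye for 2 h. Compounds were pre-incubated 5 min at room temperature before 1 nM TRH (final) was added, and kinetic fluorescence was recorded for 3 min.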

[16] = target: Nuclear receptor subfamily 1 group I member 2 (Rattus norvegicus) (UniProt Q9R1A7); assay: Rat pregnane X receptor (rPXR) activation by small molecules, qHTS assay (AID 1346983); conditions: rPXR luciferase reporter cells, One-Glo luminescence, 24 h; stronger effect = higher value; also: nearly all actives have a fitted effect of over 20% in size
Sequence of Nuclear receptor subfamily 1 group I member 2 (Rattus norvegicus) (Q9R1A7 whole entry, looked up): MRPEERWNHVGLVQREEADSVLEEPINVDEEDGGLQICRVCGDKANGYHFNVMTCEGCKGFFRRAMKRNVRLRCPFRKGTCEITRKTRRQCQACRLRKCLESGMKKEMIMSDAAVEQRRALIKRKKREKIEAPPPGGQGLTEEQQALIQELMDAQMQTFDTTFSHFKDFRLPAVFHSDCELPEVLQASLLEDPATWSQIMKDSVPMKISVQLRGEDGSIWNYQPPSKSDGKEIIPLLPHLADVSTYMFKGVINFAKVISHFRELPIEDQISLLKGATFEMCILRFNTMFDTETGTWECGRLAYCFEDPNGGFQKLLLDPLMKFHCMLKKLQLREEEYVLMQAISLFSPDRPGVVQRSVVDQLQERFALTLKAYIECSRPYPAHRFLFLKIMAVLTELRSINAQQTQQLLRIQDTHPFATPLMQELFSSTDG
Summary of the method: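 Cell-based rPXR luciferase reporter assay, 2,000 cells per well, rested 5hr at 37 C before compound addition in DMSO, then 24 hr at 37 C. One-Glo reagent was added and luminescence read after 30 min at room temperature.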

[17] = target: Nuclear receptor subfamily 1 group I member 2 (Homo sapiens) (UniProt O75469); assay: CYP3A4 induction through human pregnane X receptor (PXR) by small molecules, qHTS assay (AID 1346984); conditions: DPX-2 HepG2 PXR, CYP3A4-luciferin luminescence, 24 h; series mostly up to 46.1 µM; also: nearly all actives have a fitted effect of over 40% in size
Summary of the method: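 DPX-2 cells (HepG2 co-transfected with PXR and CYP3A4 promoter-luciferase) treated with compounds 24 h at 37C; luciferin-IPA CYP3A4 substrate 3uM final added for 3 h, then One-Glo; luminescence read. qHTS format.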

[18] = target: Nuclear receptor subfamily 1 group I member 2 (Homo sapiens) (UniProt O75469); assay: Human pregnane X receptor (PXR) activation by small molecules, qHTS assay (AID 1346985); conditions: DPX-2 HepG2 CYP3A4-luciferase, 24 h; series mostly up to 38.3 µM; also: nearly all actives have a fitted effect of over 40% in size
Summary of the method: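 DPX-2 cells (HepG2 co-transfected with a PXR response element and a CYP3A4-promoter luciferase construct) were seeded at 2,000 per well, rested 5 hr at 37C, then exposed to DMSO-dissolved compounds for 24 hr. Activation was read as luciferase luminescence.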

[19] = qHTS assay to identify small molecule agonists of the TGF-beta/Smad signaling pathway - cell viability counter screen (AID 1346829); conditions: SBE-bla HEK293T viability, CellTiter-Glo luminescence, 5 h; series mostly up to 76.8 µM; also: nearly all actives have a fitted effect of over 45% in size; also: potency is read from the fitted curve at half-maximal effect
Summary of the method: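 Luminescence from CellTiter-Glo, read after a 30 min room-temperature incubation, gives cell viability of SBE-bla HEK 293T cells treated 5 hr with compounds at 37 C.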

[20] = target: Progesterone receptor (Homo sapiens) (UniProt P06401); assay: qHTS assay to identify small molecule antagonists of the progesterone receptor (PR) signaling pathway (AID 1346795; active = well fitted inhibition curve with a large enough effect in the signal ratio in the repeat runs, not every such curve was filed as active; the % refers to the signal ratio); conditions: PR-UAS-bla HEK293T, beta-lactamase FRET ratio, 16 h; series mostly up to 92.4 µM
Summary of the method: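 Read-out is fluorescence from the LiveBLAzer B/G FRET substrate, cleaved by a UAS-controlled beta-lactamase in PR-UAS-bla HEK293T cells after 16 hr exposure to compound plus 1 nM promegestone (final), followed by 2 hr at room temperature.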
% is scaled to controls: 0 for no effect and ±100 for the full control effect.

CCC(C)(C)c1ccc(O)c(C(C)(C)CC)c1
inactive and 17.2 µM (active): Potency [10]
inactive: Potency [1] | Potency [4] | outcome [5] | outcome [6] | Potency [11] | Potency [13]
active: Potency [2] 60.4 µM and 30.6 µM | Potency [3] 24.3 µM | Potency [7] 30.6 µM | Potency [8] 21.7 µM | Potency [9] 48 µM and 27.3 µM
27 µM (active) and inactive: Potency [12]

CCCCCl
inactive: Potency [1] | Potency [14] | Potency [3] | outcome [5] | Potency [15] | outcome [6] | Potency [8] | Potency [9] | Potency [10] | Potency [11] | Potency [12] | max activation [16] -0.159% | outcome [17] | Potency [18] | Potency [13]

[Cl-].[Cl-].[Hg+2]
inactive: outcome [5] | Potency [8] | Potency [10] | max activation [16] -4.43%
active: Potency [1] 54.2 µM and 27.3 µM | Potency [2] 4.83 µM and 2.43 µM | Potency [3] 5.42 µM and 2.17 µM | Potency [4] 24.4 µM and 54.9 µM | Potency [19] 54.7 µM and 54.9 µM | Potency [7] 7.08 µM and 6.11 µM | Potency [9] 483 nM and 2.43 µM | Potency [11] 27.2 µM and 54.5 µM

CCC(=O)O[C@@H]1C=C2CCC3C(CCC4(C)C3CC[C@@H]4OC(=O)CC)C2CC1 (some centres undefined)
inactive: Potency [1] | Potency [20] | Potency [2] | Potency [4] | Potency [19] | outcome [5] | Potency [15] | outcome [6] | Potency [8] | Potency [9] | Potency [10] | Potency [11] | Potency [12] | Potency [13]

C[C@]12C=CC3=C4CCC(=O)C=C4CC[C@H]3[C@@H]1CC[C@@H]2O
active: Potency [14] 0.0271 µM | Potency [9] 60.7 µM and 46.1 µM
inactive: Potency [1] | Potency [4] | outcome [5] | outcome [6] | Potency [7] | Potency [8] | Potency [10] | Potency [13]
